Hits are enriched below; roughly 9.3% of the tested compounds scored in any of these assays.
ELG1 genotox: qHTS screen for small molecules that induce genotoxicity in human embryonic kidney (HEK293T) cells expressing luciferase-tagged ELG1. HEK293T ELG1-luciferase reporter, luminescence, 16 h. Potency, µM (top dose mostly 46 µM), for inactives: at the top dose activity change, positive = activation, usual class: activators. 330,000 compounds, 1.3% hits. AID 504466, 2011; further: % of control where 0% means no effect; nearly all actives have a fitted effect of over 60% in size
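HEK293T cells expressing luciferase-tagged ELG1 were exposed to compound or DMSO vehicle for 16 hr at 37 °C and 5% CO2. Luciferase activity was then measured with ONE-Glo after 30 min at room temperature.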
NPC1 promoter act: qHTS Assay for NPC1 Promoter Activators; Huh7 NPC1 promoter luciferase reporter, 24 h; Potency, µM (highest dose often 9.22 µM), for inactives: at the top dose activation, most hits filed as activators; 320,000 compounds, 2.4% hits; further: % of control where 0% means no effect; nearly all actives have a fitted effect of over 60% in size
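Stable NPC1-promoter luciferase Huh7 line; cpd (DMSO) 24 h, 37 °C, 5% CO2; Amplite luciferase reagent 10 min RT; luminescence readout. qHTS format.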
SMN2 splice enh: qHTS Assay for Enhancers of SMN2 Splice Variant Expression | HEK293 SMN2-luciferase splicing reporter, luminescence, 30-36 h | Potency, µM (series often up to 46.1 µM), for the others: top-dose activity change, positive = activation, most hits filed as activators | 210,000 compounds, 2.8% hits; further: % of control where 0% means no effect; nearly all actives have a fitted effect of over 55% in size
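HEK293 cells carry an SMN2 […]–luciferase reporter in which exon 7 inclusion puts luciferase in frame. Cells were plated 10-12 h before compound addition, then incubated 30-36 h at 37C. ONE-Glo luminescence was read; sodium butyrate at 4.5 mM final served as control.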
FLuc modulator: qHTS profiling assay for firefly luciferase inhibitor/activator using purifed enzyme and Km concentrations of substrates (counterscreen for miR-21 project) | purified FLuc, Km substrates, luminescence inhibition | Luciferin 4-monooxygenase (Photinus pyralis), P08659 | AID 588342, 2011 | 360,000 compounds, 6.9% hits | Potency, µM (series often up to 57.5 µM), inactives show top-dose activity change, negative = inhibition, most hits filed as inhibitors;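 further: plate controls were vehicle for no effect and reference inhibitor for full effect; nearly all actives have a fitted effect of over 55% in size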
Target sequence (P08659 whole entry, looked up): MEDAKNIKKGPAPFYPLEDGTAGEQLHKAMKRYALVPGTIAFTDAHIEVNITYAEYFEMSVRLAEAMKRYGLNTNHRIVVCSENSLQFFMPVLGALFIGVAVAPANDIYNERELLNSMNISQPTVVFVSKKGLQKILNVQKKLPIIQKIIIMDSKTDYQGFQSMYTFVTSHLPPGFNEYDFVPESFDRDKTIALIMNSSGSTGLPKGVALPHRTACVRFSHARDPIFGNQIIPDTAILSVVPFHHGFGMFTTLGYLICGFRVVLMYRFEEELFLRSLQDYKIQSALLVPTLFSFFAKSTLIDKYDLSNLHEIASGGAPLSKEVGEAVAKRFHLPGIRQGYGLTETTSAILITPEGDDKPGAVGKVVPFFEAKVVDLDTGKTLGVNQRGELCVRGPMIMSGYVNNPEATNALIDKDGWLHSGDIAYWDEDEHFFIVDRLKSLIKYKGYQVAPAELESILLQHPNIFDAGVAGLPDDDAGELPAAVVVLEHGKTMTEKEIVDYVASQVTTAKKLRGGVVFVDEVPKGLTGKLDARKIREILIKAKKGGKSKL
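Biochemical qHTS of compounds, final roughly 60 µM downward over six points, against 10 nM purified firefly luciferase using Km concentrations of substrates (10 uM D-luciferin, 10 uM ATP) in Tris acetate pH 7.5 buffer; luminescence output.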
ELG1 DNA repair: qHTS screen for small molecules that inhibit ELG1-dependent DNA repair in human embryonic kidney (HEK293T) cells expressing luciferase-tagged ELG1; HEK293T ELG1-luciferase reporter, luminescence, 16 h; DNA damage induced by 5-fluorouridine; 330,000 compounds, 2.3% hits; Potency, µM (highest dose often 46.1 µM), for the others: at the top dose activity change, negative = inhibition, hits mostly inhibitors; further: on the % scale 0 is the no-effect control and ±100 the full control effect; nearly all actives have a fitted effect of over 55% in size
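HEK293T cells expressing luciferase-tagged ELG1 (2,000/well) received 5-Fluorouridine plus compound or DMSO for 16 hr at 37 °C. Luciferase was read by ONE-Glo luminescence after 30 min at room temperature.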
Rab9 prom act: qHTS Assay for Rab9 Promoter Activators. Potency, µM (series often up to 9.22 µM), for inactives: top-dose activation, negative = inhibition, hits mostly activators. 320,000 compounds, 2.8% hits. Huh7 Rab9 promoter-luciferase reporter, luminescence, 24 h; further: % of control where 0% means no effect; nearly all actives have a fitted effect of over 60% in size
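Promoter activation is measured as luciferase luminescence in Huh7 cells stably transfected with a Rab9 promoter–luciferase construct, following 24 h compound exposure at 37 °C and 10 min reagent incubation at ambient temperature.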
* marks the source's active call; other numbers are inactive results. The call rests on the fitted dose curve; in most records, active means well fitted curve in the direction sought with a large enough effect; inconclusive means small, poorly fitted or top-dose-only effect, or another doubt; inactive means no such curve, though single readings can be large; an effect the other way counts as inactive or inconclusive. Potency means the concentration at half of the fitted maximal effect.

`Cc1ccc(SCc2cn3ccccc3n2)cc1` gave ELG1 genotox 5.17µM*, NPC1 promoter act 1.26µM*, FLuc modulator 5.36µM*, ELG1 DNA repair inconclusive and Rab9 prom act 1.58µM*.
Screening O=C(O)c1ccc(N2CCCCC2)cc1O returned ELG1 genotox 5.9%, NPC1 promoter act 16.4%, FLuc modulator 15.1µM*, ELG1 DNA repair inconclusive and Rab9 prom act 1.1%.
Screening CCC(C)(C)n1nnnc1C(c1ccc(F)cc1)N1CCN(C(=O)c2ccco2)CC1 (configuration not stated) returned ELG1 genotox -8.3%, NPC1 promoter act -3.6%, FLuc modulator 2.0%, ELG1 DNA repair -0.3% and Rab9 prom act 0.0%.
For Cc1nc(N2CCCCC2)c2c(C)c(C(=O)Nc3ccc4c(c3)OCCO4)sc2n1 the results were ELG1 genotox -7.2%, NPC1 promoter act -8.8%, FLuc modulator inconclusive, ELG1 DNA repair 10.3µM* and Rab9 prom act 1.7%.
`c1csc(-c2nnc(NC3CCCCC3)c3ccccc23)c1` gave ELG1 genotox -1.0%, NPC1 promoter act -1.7%, SMN2 splice enh 3.1%, FLuc modulator 12µM*, ELG1 DNA repair -13.0% and Rab9 prom act -2.8%.
Screening Cc1ccc(NC(=O)CSc2nccn2Cc2ccco2)c(C)c1 returned ELG1 genotox 5.17µM*, NPC1 promoter act 0.891µM*, FLuc modulator 4.26µM*, ELG1 DNA repair inconclusive and Rab9 prom act 0.631µM*.
`CN(CC(=O)Nc1cccc(F)c1)C(=O)c1sc2ccccc2c1Cl` gave ELG1 genotox 4.1%, NPC1 promoter act 2.4%, FLuc modulator inconclusive, ELG1 DNA repair inconclusive and Rab9 prom act -8.2%.
`COc1ccc(-c2nsc3c(N4CCCC4)ncnc23)cc1` gave NPC1 promoter act 3.98µM*, SMN2 splice enh inconclusive, FLuc modulator 0.135µM*, ELG1 DNA repair inconclusive and Rab9 prom act 0.112µM*.
`O=C(CNC(=O)c1ccccc1F)c1ccccc1` gave ELG1 genotox 4.11µM*, NPC1 promoter act 0.447µM*, FLuc modulator 3.38µM*, ELG1 DNA repair inconclusive and Rab9 prom act 0.447µM*.
For COC(=O)N1[C@H](C)C=C[C@]1(Cc1ccccc1)C(=O)NCc1ccc(N(C)C)cc1 the results were SMN2 splice enh 12.6µM*.
`CC1CCc2c(sc(NC(=O)C(=O)NCc3ccco3)c2C#N)C1` (configuration not stated) gave ELG1 genotox 4.1%, NPC1 promoter act 0.7%, SMN2 splice enh 25.5%, FLuc modulator -18.0%, ELG1 DNA repair -0.8% and Rab9 prom act -4.1%.
Screening COc1ccc(-c2nnc(SC(C)C(=O)O)o2)cc1 (configuration not stated) returned SMN2 splice enh -1.3% and FLuc modulator 12µM*.
For COc1ccc(-c2nn3c(COc4ccccc4)nnc3s2)cc1OC the results were ELG1 genotox 10.2%, NPC1 promoter act 5.1%, SMN2 splice enh 2.8%, FLuc modulator -10.8%, ELG1 DNA repair -31.3% and Rab9 prom act 0.9%.
For O=C(c1ccco1)N1N=C(c2cccs2)CC1c1ccc(F)cc1 (configuration not stated) the results were ELG1 genotox -0.8%, NPC1 promoter act 6.6%, SMN2 splice enh -9.0%, FLuc modulator -3.2%, ELG1 DNA repair -0.1% and Rab9 prom act -2.9%.
`CC(=O)c1cccc(NC(=O)CN(c2ccccc2)S(C)(=O)=O)c1` gave ELG1 genotox -1.7%, NPC1 promoter act -2.7%, FLuc modulator 4.3%, ELG1 DNA repair -8.7% and Rab9 prom act -9.5%.
Screening O=[N+]([O-])c1cccc2ccc(/C=C/c3ccc(F)cc3)nc12 returned ELG1 genotox 24.5%, NPC1 promoter act 19.7%, SMN2 splice enh inconclusive, FLuc modulator 8.49µM*, ELG1 DNA repair inconclusive and Rab9 prom act 1.3%.
For COc1ccc(N(Cc2cc3ccccc3[nH]c2=O)C(=O)c2cccc(Cl)c2)cc1 the results were SMN2 splice enh 3.0% and FLuc modulator -15.7%.
Screening COc1ccc(CN(Cc2ccc(C(=O)O)cc2)C(=S)Nc2ccccc2C)cc1OC returned ELG1 genotox -0.4%, NPC1 promoter act 1.2%, SMN2 splice enh -25.3%, FLuc modulator -3.4%, ELG1 DNA repair 22.1% and Rab9 prom act -5.9%.
COc1ccc(C)cc1NS(=O)(=O)c1ccc2c(c1)oc(=O)n2C was read as ELG1 genotox -0.3%, NPC1 promoter act -5.2%, FLuc modulator -0.2%, ELG1 DNA repair inconclusive and Rab9 prom act -0.7%.
Screening CCOc1ccc(S(=O)(=O)N2CCN(C(=O)C3CSC4(C)CCC(=O)N34)CC2)cc1 (configuration not stated) returned ELG1 genotox -0.7%, NPC1 promoter act 2.5%, FLuc modulator 5.5%, ELG1 DNA repair -2.3% and Rab9 prom act -3.2%.
Clc1ccc(-c2ccc(CNCc3ccccn3)o2)cc1 was read as ELG1 genotox 4.1%, NPC1 promoter act inconclusive, FLuc modulator 15.1µM*, ELG1 DNA repair inconclusive and Rab9 prom act 24.0%.
Screening Cc1cc([N+](=O)[O-])nn1Cc1ccc(C(=O)N/N=C/c2ccc(N(C)C)cc2)cc1 returned ELG1 genotox 4.2%, NPC1 promoter act -4.2%, FLuc modulator 9.53µM*, ELG1 DNA repair -1.9% and Rab9 prom act -6.2%.
Screening O=C(N/N=C\C=C\c1ccc(Br)cc1)c1ccc2c(c1)OCO2 returned ELG1 genotox 5.3%, NPC1 promoter act 0.8%, FLuc modulator 3.3%, ELG1 DNA repair -11.4% and Rab9 prom act -2.8%.
`CCOC(=O)Cc1nn(C)c(=O)c2ccccc12` gave ELG1 genotox 4.9%, NPC1 promoter act -1.5%, SMN2 splice enh 5.62µM*, FLuc modulator -1.1%, ELG1 DNA repair 6.2% and Rab9 prom act 0.0%.
Screening COc1cc(C(C)=O)ccc1OCc1cc(C(=O)N2CCSCC2)no1 returned ELG1 genotox 3.3%, NPC1 promoter act 9.4%, FLuc modulator -3.0%, ELG1 DNA repair 12.6% and Rab9 prom act 3.9%.

From PubChem BioAssay
